Bioassay records as filed in PubChem BioAssay.
VP16 counter: inhibits Gal4-VP16 luciferase reporter, ROR gamma counter-screen. Potency, µM (titrated, usually from 53.6 µM), for inactives: at the top dose activity, negative = inhibition, hits mostly inhibitors. hit rate 3.5% among 310,000. Drosophila S2 Gal4-VP16 UAS-luciferase, luminescence, 20 h;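 note: Gal4-VP16 expression switched on by copper sulfate through the metallothionein promoter; nearly all actives have a fitted effect of over 50% in size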
RORg inh: inhibitors of mouse ROR gamma transcriptional activity; Potency, µM (doses to about 53.6 µM), inactives show top-dose activity change, negative = inhibition, usual class: inhibitors; AID 2551; Drosophila S2 Gal4-RORgamma UAS-luciferase reporter, 20 h; hit rate 5.4% among 310,000; P51450; note: nearly all actives have a fitted effect of over 60% in size
Target sequence (P51450 whole entry, looked up, the tested form may be a part): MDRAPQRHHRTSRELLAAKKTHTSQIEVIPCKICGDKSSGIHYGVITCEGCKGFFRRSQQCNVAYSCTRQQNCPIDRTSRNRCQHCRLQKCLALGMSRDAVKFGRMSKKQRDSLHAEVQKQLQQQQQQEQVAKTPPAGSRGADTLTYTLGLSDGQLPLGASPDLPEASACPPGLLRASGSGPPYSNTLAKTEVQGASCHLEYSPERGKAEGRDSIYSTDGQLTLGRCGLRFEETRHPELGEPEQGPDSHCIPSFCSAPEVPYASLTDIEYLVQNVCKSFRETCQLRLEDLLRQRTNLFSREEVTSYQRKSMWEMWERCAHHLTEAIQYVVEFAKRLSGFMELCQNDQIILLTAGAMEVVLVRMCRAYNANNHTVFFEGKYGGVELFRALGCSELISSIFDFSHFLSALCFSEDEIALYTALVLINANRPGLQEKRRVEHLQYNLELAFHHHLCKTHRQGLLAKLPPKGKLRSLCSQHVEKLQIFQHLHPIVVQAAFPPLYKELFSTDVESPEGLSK
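In this cell-based reporter format, copper sulfate (700 uM final) drives Gal4–ROR gamma fusion expression from a metallothionein promoter in Drosophila Schneider cells; compounds preincubated 1 hr, reporter read after 20 hr at ambient temperature.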
KinaseGlo FLuc: blocks Kinase-Glo luciferase, a counter-screen artifact | Potency, µM (top dose mostly 38.3 µM), for inactives: at the top dose activity change, negative = inhibition, hits mostly inhibitors | Q27757 | Kinase-Glo luciferase, ATP luminescence, 8 min | hit rate 0.28% among 200,000; note: nearly all actives have a fitted effect of over 60% in size
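Compound is pinned into ATP-containing buffer (10 uM ATP, imidazole pH 7.2, 7 mM MgCl2). Kinase-Glo luciferase reagent is then added. Light output is recorded following an 8-min room-temperature incubation.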
* marks the source's active call; other numbers are inactive results; ! = a repeat was not active; [ ] = dose if it differs, or a comment. Sampled rows, rich in hits. Any-hit rate of the full collection: about 6.4%. Calls come from the whole dose curve; as a rule, active = well fitted curve in the direction sought with a large enough effect; inconclusive = small, poorly fitted or top-dose-only effect, or another doubt; inactive = no such curve, though single readings can be large; an effect the other way counts as inactive or inconclusive. % is set by controls: 0 for no effect and ±100 for the full control effect; potency is the fitted concentration of half-maximal effect.

CCN=C=NCCCN(C)C was read as KinaseGlo FLuc -4%[7.66 µM].
Screening Cn1cnc([N+](=O)[O-])c1Sc1ccc([N+](=O)[O-])cc1 returned VP16 counter inconclusive, RORg inh 11µM* and KinaseGlo FLuc 1%.
CC(C)NS(=O)(=O)c1ccc(OCC(=O)N2CCN(Cc3ccccc3)CC2)c(Cl)c1 was read as VP16 counter 20µM*, RORg inh inconclusive and KinaseGlo FLuc 2%.
`Cc1cccc(N)c1C` gave VP16 counter 10% and RORg inh -8%.
For CN1C2CCC1/C(=C/c1ccccn1)C(=O)/C2=C\c1ccccn1 the results were VP16 counter 2.5µM*, RORg inh 2.8µM* and KinaseGlo FLuc 0%.
`Cc1cc(C)cc(N2C(=O)NC(=O)/C(=C\C=C\c3ccco3)C2=O)c1` gave VP16 counter 10µM*, RORg inh 3.2µM* and KinaseGlo FLuc 3%.
CCCCCn1c(=O)c(C(=O)NCc2ccncc2)c(O)c2ccccc21 was read as VP16 counter 4.5µM*, RORg inh 3.5µM* and KinaseGlo FLuc 6%.
`c1nc[nH]n1` gave VP16 counter -5% and RORg inh 13%.
For CCCCCn1c(=O)c(C(=O)Nc2ccccc2N)c(O)c2ccccc21 the results were VP16 counter inconclusive and RORg inh 2%[1.91 µM].
For Cl/C=C/Cl the results were VP16 counter -26% and RORg inh -2%.
`O=S(=O)(Nc1nccs1)c1ccc([As](=O)(O)O)cc1` gave KinaseGlo FLuc -1%[7.66 µM].
`CNC(=O)Oc1ccc(-c2cn3cc(Cl)ccc3n2)cc1` gave VP16 counter inconclusive, RORg inh 6.3µM* and KinaseGlo FLuc 6%.
`Cc1cccc(C)c1NC1=NCCCS1` gave VP16 counter -2%, RORg inh 10µM*! and KinaseGlo FLuc -2%.
Screening COc1c2c(cc3c1OCO3)C13C=CC(OC)CC1N(C2)CC3O (centres undefined) returned VP16 counter -3%, RORg inh 0% and KinaseGlo FLuc -2%.
Screening O=[As](O)(O)c1ccc2nc3cc([As](=O)(O)O)ccc3nc2c1 returned KinaseGlo FLuc 2%[7.66 µM].
CC(C)(C)OC(=O)N1CC[C@H]1COc1cnc[c]([Sn]([CH3])([CH3])[CH3])c1 was read as VP16 counter 5%[10 µM], RORg inh inconclusive and KinaseGlo FLuc 2%[39.9 µM].
O=c1c2cc(Br)ccc2[nH]c(=S)n1-c1ccccc1 was read as VP16 counter -8%, RORg inh -1% and KinaseGlo FLuc 1%.
COC1C(O)C(C)O[C@@H](OC2CC[C@@]3(C)C4CC[C@]5(C)C(C6=CC(=O)OC6)CC[C@@]5(O)C4CC[C@@H]3C2)C1O (some centres undefined) was read as VP16 counter -11%, RORg inh inconclusive and KinaseGlo FLuc -3%.
Cc1ccc2[nH]c(C)c(CCNCc3cccnc3)c2c1 was read as VP16 counter -4% and RORg inh 3%.
For Clc1cccc(C(Cl)(Cl)Cl)n1 the results were VP16 counter -14% and RORg inh 28%.
N[C@@H](Cc1ccccc1)P(=O)(O)O was read as KinaseGlo FLuc -1%[7.66 µM].
`Cc1ccc2oc(-c3ccccc3)cc(=O)c2c1` gave VP16 counter inconclusive, RORg inh inconclusive and KinaseGlo FLuc -5%.
For Cc1ccc(OP(=O)(Oc2ccc(C)cc2)Oc2ccc(C)cc2)cc1 the results were VP16 counter -18% and RORg inh 40%.
Screening O=c1c2ccccc2[nH]c(=S)n1-c1cccnc1 returned VP16 counter -6% and RORg inh 14%.
For CC(C)C1C(=O)O[C@@H]2CCN3CC=C(COC(=O)[C@](C)(O)[C@]1(C)O)[C@H]23 (some centres undefined) the results were VP16 counter -4% and RORg inh -31%.
Screening C=CC(=O)OCC returned VP16 counter -2% and RORg inh 4%.
`CCOC(=O)c1c(/N=C/C2C(=O)NC(=S)NC2=O)sc(C)c1C` gave VP16 counter -8%, RORg inh -10% and KinaseGlo FLuc -1%.
Screening CCOC(=O)C(SP(=S)(OC)OC)c1ccccc1 (centres undefined) returned VP16 counter inconclusive and RORg inh 13µM*.
`C[C@@]12CC[C@H](O)C[C@@H]1CC[C@H]1[C@H]2CC[C@@]2(C)[C@@H](C3=CC(=O)OC3)CC[C@]12O` gave VP16 counter -3%[17 µM], RORg inh 7%[16.9 µM] and KinaseGlo FLuc -2%[17.1 µM].
For CCCOc1ccc2[nH]cc(C3=CCNCC3)c2n1 the results were VP16 counter -3%, RORg inh -4% and KinaseGlo FLuc -5%.
O=C(Cl)OCc1ccccc1 was read as VP16 counter 0% and RORg inh -22%.
For CCC(C)n1c(O)c(C=NCCN2CCOCC2)c(=O)[nH]c1=S (centres undefined) the results were VP16 counter 1% and RORg inh -11%.
ClP(Cl)(Cl)(Cl)Cl was read as VP16 counter 4% and RORg inh -26%.
For CCC(C)n1c(O)c(C=NCCc2ccccc2)c(=O)[nH]c1=S (centres undefined) the results were VP16 counter inconclusive and RORg inh 10µM*.
CCOC(=O)c1ncn2c1CN(C)C(=O)c1cc(N=[N+]=[N-])ccc1-2 was read as VP16 counter 2%, RORg inh -7% and KinaseGlo FLuc 0%.
For ClCc1ccccc1 the results were VP16 counter 4% and RORg inh 7%.
COc1ccc(C[C@@H]2NC[C@H](O)[C@@H]2OC(C)=O)cc1 was read as VP16 counter 0.04µM*, RORg inh 0.32µM* and KinaseGlo FLuc 3%[17.1 µM].
Screening CC[C@@H](CO)NC(=O)[C@H]1C=C2c3cccc4c3c(cn4C)C[C@H]2N(C)C1 returned VP16 counter 4%, RORg inh -4% and KinaseGlo FLuc -4%.
For Cc1cc(C)c(NC2=NCCCS2)c(C)c1 the results were VP16 counter -8%, RORg inh 16% and KinaseGlo FLuc -6%.
For Oc1c(Cl)c(Cl)c(Cl)c(Cl)c1Cl (tested in a mixture with another compound) the results were KinaseGlo FLuc -3%[7.66 µM].
For CNC(=O)Oc1cccc(-c2cn3cc(OC(=O)NC)ccc3n2)c1 the results were VP16 counter inconclusive, RORg inh inconclusive and KinaseGlo FLuc -23%.
For Oc1cc[c]([Hg][Cl])cc1 the results were VP16 counter 2.8µM* and RORg inh 2.5µM*.
